Values joined by “and” are separate entries in the source; they are usually repeats but may differ in a detail not shown here. Equal values may be shown once. The panel holds about 83,000 compounds, 20% with a hit somewhere; the sample as a whole holds those more often.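 The endpoint reported here, percent growth, reads 100 for growth as untreated, 0 for no net growth and -100 for all cells dead.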 Values without a mark were called inactive. Active and inactive are the calls of the source.
tested on: MDA-MB-435 melanoma; assay: NCI-60 one-dose screen, 48 h (100 = growth as untreated, 0 = no growth, -100 = all killed); settings: 10 µM
Method: Growth inhibition of the MDA-MB-435 human Melanoma tumor cell line is measured as a screen for anti-cancer activity. Cells are grown in 96 well plates and exposed to the test compound for 48 hours. Compounds are tested at a single concentration, which is 10^-5 M for most compounds. The reported endpoint is percent growth (GI% or GIPRCNT), where numbers from 0 - 100% represent growth inhibition, and numbers from -100% - 0 represent cell death. For example, a value of 40 represents 60% growth inhibition. A value of 0 means no net growth occurred over the course of the experiment. A value of -40 indicates 40% of cells at the beginning of the experiment died by the end of the experiment. A value of -100 means all cells are dead at the end of the experiment.
NCI-60 Human Tumor Cell Lines Screen was performed using the standard one-dose NCI protocol, which is described in more detail at https://dtp.cancer.gov/discovery_development/nci-60/default.htm.
Compounds with GIPRCNT values below 10 were considered active. Activity score was based on GIPRCNT using the following formula: […]
Score is 0 for GIPRCNT values of 100 or above, 50 for GIPRCNT values of 0, and 100 for GIPRCNT values of -100.

| Compound | growth [%] |
| --- | --- |
| CN(C)C(=O)c1ccc(SC(=S)NCc2ccccc2)cc1 | 97.4 |
| COc1ccc(-c2cscc2N)cc1 | 79.1 |
| O=C(Nc1c(Cl)cccc1Cl)Oc1cccc2cccnc12 | 53.6 |

same assay, conditions: 10 µM unless noted

| Compound | growth |
| --- | --- |
| CN=C(N)N/N=C(\C)c1ccc2c(c1)Cc1cc(/C(C)=N/NC(N)=NC)ccc1-2 | -59.7% (active) |
| O=C(Nc1ccccc1)c1cc(Cl)ccc1O | 39.3% |
| O=C(Nc1cccc(Br)c1)Oc1ccc(Cl)c2cccnc12 | 30.2% [100 µM] |
| S=C(NCCNC(=S)[S][Sn]([c]1ccccc1)([c]1ccccc1)[c]1ccccc1)[S][Sn]([c]1ccccc1)([c]1ccccc1)[c]1ccccc1 | -88% (active) |
| Nc1ncnc2c1ncn2C1OC(CO)C(O)C1O (stereo not given) | 110% and 103% and 112% |
| CCCCCCCCCCCCCCCCN(CC)CC | -80.8% (active) |
| CCOC(=O)c1c(C)[nH]c(CO)c1C | 111% |
| N#CC1C(=O)SC2c3ccccc3C(=O)c3ccccc3C12 (stereo not given) | 107% |
| N[C@H](C(=O)O)[C@@H]1CC(Cl)=NO1 | 29.6% [20 µM] |
| CCCCCCC(C)c1ccccc1O (stereo not given) (tested in a mixture with another compound) | 98.7% |
| Oc1ccc(/C=N/NC(=S)Nc2ccccc2)nc1 | 31.5% |
| c1ccc2c(c1)Nc1cc3ccccc3cc1N2 | -16.7% (active) |
| CCOC(=O)/C(=C\c1ccc(-c2ccccc2)cc1)C(C)=O | 98.9% |
| O=C(Nc1ccc(F)cc1)ON=C1CCCCC1 | 98.1% [100 µM] |
| O=C(Oc1cccc2cccnc12)c1ccccc1 | 88% |
| CCCCCCCCCCCCCCCCOP(=O)([O-])OCC[N+](C)(C)C | 68.3% |
| O=C(/C=C\c1ccccc1)N1c2ccccc2CC1c1c[nH]c2ccccc12 (stereo not given) | 83.8% |

| Compound | growth |
| --- | --- |
| COC(=O)Nc1nc2ccc(C(=O)c3ccccc3)cc2[nH]1 | -59.5% (active) and -46.6% (active) and -73% (active) |
| CN(C)c1ccc(C(=C2C=CC(=[N+](C)C)C=C2)c2ccc(N(C)C)cc2)cc1 (tested in a mixture with another compound) | -57.7% (active) |
| O=C(/C=C/C=C/c1ccccc1)c1ccco1 | 92.8% |
| CN(C)c1ccc(N=Nc2cccc3ccccc23)cc1 | 98.8% |
| CC(C)(C)CC(C)(C)c1ccc(OCCSC(=N)N)cc1 | 20.2% |
| NC(=S)N/N=C\c1nccc2c(C(F)(F)C(F)(F)C(F)(F)F)cccc12 | 23.4% |
| NC1=CC(=O)c2ccccc2C1=O | 8.66% (active) |
| CCN(CC)CCOc1ccc(-c2nc3cc(Cl)ccc3s2)cc1 | -51.1% (active) |
| CCN(CC)CC(C)(C)C(=O)/C=C/c1ccc(Cl)c(Cl)c1 | 1.76% (active) |
| O=C(/C=C\c1cc(Br)ccc1O)/C=C/c1cc(Br)ccc1O | -47.9% (active) |
| Nc1nc(N)c2c(ccc3c2ccn3Cc2cccc([N+](=O)[O-])c2)n1 | -93.4% (active) |
| Oc1c(Br)c(Br)c(O)c(Br)c1Br | 106% |
| O=C(O)c1ccc2c3c(ncnc13)-c1ccccc1C2=O | -60% (active) |
| COC(=O)c1nc(=S)[nH]c(C(=O)OC)c1C(=O)c1ccc2ccccc2c1 | 104% |
| Nc1nc(N)c2nc(CNc3ccc(C(=O)NC(CCC(=O)O)C(=O)O)cc3)cnc2n1 (stereo not given) | 35.8% and 24.4% |
| Cc1ccc(N=C=C(c2ccccc2)c2ccccc2)cc1 | 79.9% |
| CC(C)c1ccc2nc3ccc(C(=O)NCCN4CCN(c5ccccc5)CC4)cn3c(=O)c2c1 | 58.7% |

same assay, conditions: 100 µM

| Compound | growth |
| --- | --- |
| CN(C)C(=O)c1ccc(SC(=S)NCc2ccccc2)cc1 | 4.45% (active) |
| COc1ccc(-c2cscc2N)cc1 | 30.4% |
| O=C(Nc1c(Cl)cccc1Cl)Oc1cccc2cccnc12 | 23.8% |

— PubChem BioAssay (NCI)
